About 83,000 compounds went through this panel and 20% of them were active in at least one assay; those are over-represented in the sample as a whole.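 Activity criterion: percent growth below 10, measured after cells in 96-well plates were exposed to a single compound concentration for 48 hours.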 Values without a mark were called inactive. Active and inactive are the calls of the source.

Common to all, as to assay: NCI-60 one-dose screen, 48 h (100 = growth as untreated, 0 = no growth, -100 = all killed)
Holding throughout (details): 10 µM unless noted

Experiment [1] concerns NCI-H23 lung.
Experiment [2] deals with NCI-H226 lung.
The test system of experiment [3] is NCI-H322M lung.
Experiment [4] has as its system HOP-62 NSCLC.
For experiment [5], the system named is NCI-H460 lung.
For experiment [6], the system named is HOP-92 NSCLC.
The test system of experiment [7] is NCI-H522 lung.
The subject of experiment [8] is A549/ATCC NSCLC.
In experiment [9] the test system is 786-0 renal.
Experiment [10] relates to COLO 205 colon.
The subject of experiment [11] is DU-145 prostate.
Experiment [12] relates to K-562 leukemia.
Experiment [13] relates to MALME-3M melanoma.
In experiment [14] the test system is MDA-MB-231 breast.
The test system of experiment [15] is RXF 393 renal.
Experiment [16] relates to SF-268 CNS.
Experiment [17] relates to SF-295 CNS.
Experiment [18] deals with SF-539 CNS.
Experiment [19] concerns UACC-257 melanoma.
Experiment [20] concerns M14 melanoma.

Turning to `CCCCCCCCNc1cccc2c1C(=O)c1ccccc1C2=O`, the growth was 102% in [1]; 96.5% in experiment [2]; 101% in experiment [3]; 115% in experiment [4]; 101% in [5]; 109% in [6]. The growth in [7] was 81.3%; in experiment [8] it was 91.7%; in [9], 104%; in experiment [10], 116%; in [11] it was 112%; in [12], 97.2%. Further, the growth in experiment [13] is 108%; in experiment [14] it was 96.1%; in [15] it was 100%; in experiment [16] it was 94.9%; in experiment [17], 112%; in [18], 121%. For the same compound, the growth was 98.2% in experiment [19] and 107% in [20].
For `CC(=O)c1c(C)[nH]c(-c2nc3ccc(N4CCN(C)CC4)cc3[nH]2)c1-c1ccc2c(c1)OCCO2`, the growth in experiment [1] was 50.1%; in experiment [2] it was 47.9%; in experiment [3] it was 45.8%; in [4] it was 33.7%; in experiment [5], 62.7%; in experiment [6], 39%. Further, the growth in experiment [7] was 48.7%; in experiment [8], 44%; in experiment [9], 40.9%; in experiment [10], 12.7%; in [11], 74.3%; in experiment [12], 31.2%. Also, the growth in experiment [13] was 33.7%; in [14] it was 36%; in [15] it was 49.2%; in [16] it was 68.8%; in [17], 44.4%; in [18] it was 41.7%. The growth in experiment [19] is 48.2%; in experiment [20], 40.1%.
`COc1ccc(-c2nc3c(c(C)nn3-c3ccc(F)cc3)c(=O)[nH]2)cc1`: the growth in experiment [1] was 83.3%; in [2], 33.1%; in [3] it was 78.7%; in experiment [4], 58.8%; in [5], 28.2%; in experiment [6], 91.8%. In addition, the growth was 81.3% in [7]; 45.9% in experiment [8]; 11% in [9]; 74% in experiment [10]; 85% in experiment [11]; 97.1% in [12]. For the same compound, the growth in [13] is 75.3%; in [14] it was 75.2%; in [15] it was 82.8%; in experiment [16], 78.9%; in experiment [17], 68.1%; in experiment [18], 87%. Besides, the growth in experiment [19] was 101%; in [20] it was 82.7%.
As for `Cc1cc(Cl)nc(N(CCNc2ccnc3cc(Cl)ccc23)Cc2ccco2)n1`, the growth in experiment [1] is 45.6%; in experiment [2] it was 70.3%; in [3], 70.6%; in [4], 25.6%; in experiment [5], 31.7%; in experiment [6], 57%. Besides, the growth was 53.2% in experiment [7]; 60.6% in [8]; -9.46% (active) in experiment [9]; 50.9% in [10]; 52.2% in experiment [11]; 16.2% in experiment [12]. The growth in [13] was 81.3%; in [14], 19.3%; in experiment [15], -15.7% (active); in experiment [16], 66.7%; in [17] it was 59.4%; in [18] it was -41.6% (active). The growth is 115% in experiment [19] and 55.3% in experiment [20].
With `O=C1OC(c2ccc(Cl)c(Cl)c2)=C/C1=C/c1cccc([N+](=O)[O-])c1`, the growth was 88.1% in [1]; 86.3% in experiment [2]; 102% in experiment [3]; 94.2% in experiment [4]; 102% in [5]; 94.3% in [6]. For the same compound, the growth in [7] was 90.9%; in [8] it was 97.4%; in experiment [9], 105%; in [10], 108%; in experiment [11], 109%; in [12], 99%. The growth was 101% in experiment [13]; 108% in experiment [14]; 96.4% in experiment [15]; 97.9% in experiment [16]; 101% in experiment [17]; 103% in [18]. The figures for the growth in experiment [19] and in experiment [20] were 103% and 106%, respectively.
In the case of `CCCCC/C(=C\c1ccccc1)C1OC(C)C(C)O1` (stereo not given), the growth in experiment [1] is 90.2%; in [2], 83.4%; in experiment [3], 112%; in [4], 93.5%; in experiment [5], 107%; in experiment [6], 95%. In addition, the growth was 68.5% in experiment [7]; 68.5% in [8]; 91.2% in [9]; 106% in experiment [10]; 103% in [11]; 91.3% in experiment [12]. For the same compound, the growth is 104% in [13]; 99.7% in experiment [14]; 102% in [15]; 95.3% in [16]; 104% in experiment [17]; 99.7% in [18]. Further, the growth in experiment [19] is 70.1%; in experiment [20], 87.8%.
Regarding `CC1(C)CC[C@]2(C(=O)NCCNCCN)CC[C@]3(C)C(=CC[C@@H]4[C@@]5(C)CCC(=O)C(C)(C)[C@@H]5CC[C@]43C)[C@@H]2C1`, the growth in [1] is 93.3%; in experiment [2], 78.1%; in experiment [3], 81.1%; in [4], 70.4%; in experiment [5] it was -55.8% (active); in experiment [6] it was 39.7%. Besides, the growth is 27.2% in experiment [7]; 32.6% in [8]; 78.3% in [9]; -66.6% (active) in experiment [10]; 32.5% in [11]; -47.9% (active) in [12]. The growth in experiment [13] is -65% (active); in experiment [14] it was 6.83% (active); in experiment [15], 50.1%; in experiment [16], 72.7%; in [17], 96.7%; in [18], 76.5%. The growth in experiment [19] was 92.8%; in experiment [20] it was -63.4% (active).

Source of the values: PubChem BioAssay (NCI).
